About 83,000 compounds went through this panel and 20% of them were active in at least one assay; those are over-represented in the sample as a whole.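 Growth was measured after 48 h exposure to one concentration of compound in 96-well plates. Values under 10 count as active.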 Unmarked numbers belong to inactive results.

The test system of the test is BT-549 breast. Nature of the test: NCI-60 one-dose screen, 48 h (100 = growth as untreated, 0 = no growth, -100 = all killed). The following applies: 10 µM unless noted.
With `O=C(/C=C/c1cn(-c2ccccc2)nc1-c1ccc(Cl)cc1)c1cc2ccccc2oc1=O`, the growth was 92.5%.

On to `CCN1C(=O)N(CC)C2SC(N/N=C/c3ccc(OC)cc3)=NC21` (stereo not drawn), for which the growth is 18.9%.

Regarding `O=C(O)c1ccc(-n2cc(CNc3ccc(F)cc3)c(-c3ccc(C(F)(F)F)cc3)n2)cc1`, the growth was 103%.

`COc1cc(/C=C/C(=O)c2ccc(NC(=O)COc3cccc4cccnc34)cc2)cc(OC)c1OC`: the growth is 81.7%.

For the compound `COc1cc(CNC(=O)Cc2ccccc2[N+](=O)[O-])ccc1OCC(=O)NO`, the growth is 106%.

Regarding `Oc1ccc(CSc2nnc(-c3cnccn3)o2)c2cccnc12`, the growth is 31.7%.

As to `O=C(NCCCNc1cc(-c2cn(-c3ccccc3)nc2-c2cccc(O)c2)ccn1)Nc1ccc(F)cc1`, the growth was 22%.

As for `COc1ccc(-c2nn(-c3ccccc3)cc2/C=C/C(=O)c2ccc(NC(=O)CCCCCCC(=O)NO)cc2)cc1`, the growth is 105%.

For the compound `O=C1[C@H]2Cc3c([nH]c4ccccc34)[C@@H](c3c(Cl)cccc3Cl)N2C(=O)CN1C1CCN(Cc2ccccc2)CC1`, the growth is 106%.

Take `COc1cccc(/C=C/C(=O)c2ccc(NC(=O)COc3cccc4cccnc34)cc2)c1`: the growth is 86.1%.

`CCCC(=O)NC(c1cccnc1)c1cc(Cl)c2cccnc2c1O` (stereo not drawn): the growth was 68.8%.

As to `C/C(=N/Nc1nc(N/N=C(/C)c2ccc([N+](=O)[O-])cc2)nc(N2CCOCC2)n1)c1ccc([N+](=O)[O-])cc1`, the growth was 67.3%.

Take `Oc1ccc(CSc2nnc(-c3cnccn3)n2-c2ccccc2)c2cccnc12`: the growth is 41.8%.

Source of the values: PubChem BioAssay (NCI).
